Results filed as inconclusive are left out. Activity calls are given as the source filed them. The calls were made as follows: active = hit-call score of the fitted dose curve at least 0.9, where 1 is the maximum; inconclusive = response in the unintended direction; inactive = score below 0.9.

T1 sequence (P03372 whole entry, looked up, the tested form may be a part): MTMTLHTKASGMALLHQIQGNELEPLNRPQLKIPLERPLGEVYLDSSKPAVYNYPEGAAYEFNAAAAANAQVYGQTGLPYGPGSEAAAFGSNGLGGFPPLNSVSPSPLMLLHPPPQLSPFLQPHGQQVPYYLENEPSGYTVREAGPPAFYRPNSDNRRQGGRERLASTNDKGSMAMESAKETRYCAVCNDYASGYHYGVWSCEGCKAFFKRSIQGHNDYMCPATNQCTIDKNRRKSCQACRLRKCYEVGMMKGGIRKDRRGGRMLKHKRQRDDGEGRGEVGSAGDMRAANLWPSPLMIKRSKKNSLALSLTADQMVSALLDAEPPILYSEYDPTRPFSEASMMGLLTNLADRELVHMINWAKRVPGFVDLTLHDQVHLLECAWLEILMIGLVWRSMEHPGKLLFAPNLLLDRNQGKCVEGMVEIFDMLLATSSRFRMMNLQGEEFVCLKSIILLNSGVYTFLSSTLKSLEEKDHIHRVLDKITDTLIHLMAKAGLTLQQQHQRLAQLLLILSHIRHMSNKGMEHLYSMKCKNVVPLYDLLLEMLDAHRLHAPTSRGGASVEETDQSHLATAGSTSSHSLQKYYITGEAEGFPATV
T1 sequence (Q92731 whole entry, looked up, the tested form may be a part): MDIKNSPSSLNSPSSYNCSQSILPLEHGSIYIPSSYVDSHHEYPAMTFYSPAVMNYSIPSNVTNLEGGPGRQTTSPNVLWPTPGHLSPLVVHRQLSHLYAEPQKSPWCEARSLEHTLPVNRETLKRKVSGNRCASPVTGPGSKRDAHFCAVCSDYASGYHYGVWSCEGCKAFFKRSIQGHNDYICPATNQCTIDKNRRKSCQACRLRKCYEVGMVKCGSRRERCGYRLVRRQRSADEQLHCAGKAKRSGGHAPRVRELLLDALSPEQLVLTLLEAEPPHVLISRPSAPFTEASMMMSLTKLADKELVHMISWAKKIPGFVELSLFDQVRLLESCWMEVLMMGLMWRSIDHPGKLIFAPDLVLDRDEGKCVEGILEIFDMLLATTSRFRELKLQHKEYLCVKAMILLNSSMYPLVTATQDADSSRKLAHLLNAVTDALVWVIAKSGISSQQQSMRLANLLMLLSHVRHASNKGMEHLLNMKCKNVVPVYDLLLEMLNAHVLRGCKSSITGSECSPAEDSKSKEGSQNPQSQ
Chain of Androgen Receptor/SRC-1 Co-activator, AR (gene 367) (P10275 whole entry, looked up, the tested form may be a part): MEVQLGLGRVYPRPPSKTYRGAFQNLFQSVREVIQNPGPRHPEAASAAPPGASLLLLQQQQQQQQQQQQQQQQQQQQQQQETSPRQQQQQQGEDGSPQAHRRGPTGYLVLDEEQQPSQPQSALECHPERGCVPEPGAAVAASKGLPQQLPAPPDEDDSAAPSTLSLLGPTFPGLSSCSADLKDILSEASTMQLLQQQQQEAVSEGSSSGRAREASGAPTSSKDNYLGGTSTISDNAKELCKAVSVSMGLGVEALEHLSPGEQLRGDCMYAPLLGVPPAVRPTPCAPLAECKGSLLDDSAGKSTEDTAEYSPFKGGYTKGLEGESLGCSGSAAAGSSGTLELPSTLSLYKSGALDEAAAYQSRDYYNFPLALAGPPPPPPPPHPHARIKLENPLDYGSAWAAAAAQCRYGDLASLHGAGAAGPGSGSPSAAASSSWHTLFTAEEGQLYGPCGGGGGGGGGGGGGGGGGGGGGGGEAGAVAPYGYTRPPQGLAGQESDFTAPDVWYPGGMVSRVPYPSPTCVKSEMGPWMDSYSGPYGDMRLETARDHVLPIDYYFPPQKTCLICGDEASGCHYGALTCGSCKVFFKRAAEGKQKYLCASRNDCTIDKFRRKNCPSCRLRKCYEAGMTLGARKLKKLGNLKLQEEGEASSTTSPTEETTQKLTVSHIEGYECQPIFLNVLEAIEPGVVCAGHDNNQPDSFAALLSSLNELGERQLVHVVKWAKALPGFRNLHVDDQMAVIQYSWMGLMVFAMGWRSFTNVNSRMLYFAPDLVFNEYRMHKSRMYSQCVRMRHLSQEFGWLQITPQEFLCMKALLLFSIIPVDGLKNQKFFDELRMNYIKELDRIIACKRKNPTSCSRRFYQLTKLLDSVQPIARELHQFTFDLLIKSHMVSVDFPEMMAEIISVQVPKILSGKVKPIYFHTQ

For the first assay, the target named is T1, Estrogen receptor (Homo sapiens) + Estrogen receptor beta (Homo sapiens) (UniProt P03372+Q92731). The experiment in a line: OT_ER_ERaERb_0480: Odyssey Thera (OT) 8-hour HEK293T Protein-Complementation Assay for Estrogen Receptor-alpha/-beta Heterodimer (AID 2283352). The method, boiled down:
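Fluorescence intensity readout from a protein-fragment complementation reporter in HEK293T; ER-alpha/ER-beta LBD heterodimer. Dosing 8 h. Gain-of-signal fit relative to DMSO negative control; laser scanning cytometry of whole-well cell population.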
On to `COc1ccc(-c2coc3cc(O)cc(O)c3c2=O)cc1`, for which the half-maximal activity concentration (AC50) is 2.91 µM (active).
For the compound `CC(=O)OCc1ccccc1`, the outcome was inactive.
On to `CCCCCCCOC(=O)c1ccc(O)cc1`, for which the concentration at half-maximal activity (AC50) was 5.32 µM (active).
Same read-out and setting: next, `O=C(OCc1ccccc1)c1ccc(O)cc1`: 4.92 µM (active); `c1ccc(Nc2cccc3ccccc23)cc1`: 24.8 µM (active); `Oc1ccccc1Cc1ccccc1O`: 23.4 µM (active).
`CC(C)c1ccc(O)c(C(C)C)c1`: the outcome was inactive.
Regarding `CC(CCC(=O)O)(c1ccc(O)cc1)c1ccc(O)cc1`, the AC50 is 39.1 µM (active).
As to `CO[Si](C)(C)OC`, the outcome was inactive.
On to `CCCCCCCCCCCCc1ccc(O)cc1`, for which the AC50 is 1.86 µM (active).
As to `Oc1ccc(-c2ccccc2)c(Cl)c1`, the AC50 was 12.2 µM (active).
With `CCCCCCCCCCCCCCCCCCOS(=O)(=O)O`, the result was inactive.
As to `N#Cc1ccc(C(c2ccc(C#N)cc2)n2cncn2)cc1`, the result was inactive.

The target of the next assay is Androgen Receptor/SRC-1 Co-activator, AR (gene 367) (UniProt P10275). Nature of the assay: OT_AR_ARSRC1_0960: Odyssey Thera (OT) 16-hour HEK293T Protein-Complementation Assay for Androgen Receptor/SRC-1 Co-activator (AID 2283353).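 Also: actives raise the signal above DMSO so potency reflects increased AR and SRC-1 complex.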 The method in brief:
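Stable HEK293T line carries AR and SRC-1 each linked to a Venus fragment; chemicals are applied for 16 h, cells imaged at two wavelengths, and the 488 nm nucleus/cytoplasm ratio is taken as the signal, rising relative to DMSO.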
On to `C=C1C[C@H]2[C@@H]3C=C(C)C4=CC(=O)CC[C@]4(C)[C@H]3CC[C@]2(C)[C@@]1(OC(C)=O)C(C)=O`, for which the AC50 was 6.25 µM (active).
`CC(=O)OCc1ccccc1`: the result was inactive.
Take `CN(C)Cc1cc(CN(C)C)c(O)c(CN(C)C)c1`: the result was inactive.
For `Oc1ccc(-c2ccccc2)c(Cl)c1`, the half-maximal activity concentration (AC50) was 40 µM (active).
For the compound `N#Cc1ccc(C(c2ccc(C#N)cc2)n2cncn2)cc1`, the call was inactive.

For a further assay the target is unchanged. The experiment in a line: OT_AR_ARSRC1_0480: Odyssey Thera (OT) 8-hour HEK293T Protein-Complementation Assay for Androgen Receptor/SRC-1 Co-activator (AID 2283354).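 Also: hits raise the complementation signal above DMSO so AC50 marks enhancers.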 The method, boiled down:
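Reconstituted split-Venus YFP signal from AR–SRC-1 interaction, read by imaging 8 h post-dose in stable HEK293T lines. The 488 nm nucleus-to-cytoplasm ratio (≥400 cells/image) was fitted upward against DMSO.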
As for `C=C1C[C@H]2[C@@H]3C=C(C)C4=CC(=O)CC[C@]4(C)[C@H]3CC[C@]2(C)[C@@]1(OC(C)=O)C(C)=O`, the half-maximal activity concentration (AC50) is 5.8 µM (active).
In the case of `CC(=O)OCc1ccccc1`, the compound was called inactive.
On to `CN(C)Cc1cc(CN(C)C)c(O)c(CN(C)C)c1`, for which the compound was classed as inactive.
Turning to `Oc1ccc(-c2ccccc2)c(Cl)c1`, the concentration at half-maximal activity (AC50) is 31.5 µM (active).
With `N#Cc1ccc(C(c2ccc(C#N)cc2)n2cncn2)cc1`, the compound was called inactive.

Another assay addresses T1, Estrogen receptor (Homo sapiens) + Estrogen receptor beta (Homo sapiens). The experiment in a line: OT_ER_ERaERb_1440: Odyssey Thera (OT) 24-hour HEK293T Protein-Complementation Assay for Estrogen Receptor-alpha/-beta Homodimer (AID 2283356).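 Also: heteromer of ER alpha and ER beta binding domains; hits raise reporter fluorescence and both agonists and antagonists give an increase.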 The method in brief:
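Readout: mean fluorescence intensity in nucleus (agonists) or nucleus plus cytoplasm (antagonists), read by laser scanning cytometer after 24 h compound exposure of HEK293T cells carrying ERα/ERβ LBD fragment-complementation constructs; DMSO baseline.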
For the compound `COc1ccc(-c2coc3cc(O)cc(O)c3c2=O)cc1`, the half-maximal activity concentration (AC50) was 5.37 µM (active).
For `C=C1C[C@H]2[C@@H]3C=C(C)C4=CC(=O)CC[C@]4(C)[C@H]3CC[C@]2(C)[C@@]1(OC(C)=O)C(C)=O`, the concentration at half-maximal activity (AC50) was 16.9 µM (active).
On to `CCCCCCCCCCCC(=O)N(C)CC(=O)O`, for which the result was inactive.
With `CC(=O)OCc1ccccc1`, the result was inactive.
For `CCCCCCCOC(=O)c1ccc(O)cc1`, the AC50 was 12.2 µM (active).
On the same count and under the same terms, next, `O=C(Nc1ccccc1)c1cc(Cl)ccc1O`: 31 µM (active).
Turning to `O=C(OCc1ccccc1)c1ccc(O)cc1`, the AC50 was 33.6 µM (active).
Take `c1ccc(Nc2cccc3ccccc23)cc1`: the AC50 was 47.1 µM (active).
For the compound `Oc1ccccc1Cc1ccccc1O`, the AC50 is 53.4 µM (active).
Take `C[Si](C)(C)N[Si](C)(C)C`: the result was inactive.
Take `CCCCCCCCCC[N+](C)(CCCCCCCCCC)CCC[Si](OC)(OC)OC`: the AC50 was 11.8 µM (active).
On to `CC(C)c1ccc(O)c(C(C)C)c1`, for which the result was inactive.
Turning to `CC(CCC(=O)O)(c1ccc(O)cc1)c1ccc(O)cc1`, the AC50 is 60.1 µM (active).
For `CO[Si](C)(C)OC`, the outcome was inactive.
Turning to `CCCCCCCCCCCCc1ccc(O)cc1`, the half-maximal activity concentration (AC50) is 1.14 µM (active).
For the compound `Oc1ccc(-c2ccccc2)c(Cl)c1`, the AC50 is 15.9 µM (active).
Consider `CCCCCCCCCCCCCCCCCCOS(=O)(=O)O`, for which the concentration at half-maximal activity (AC50) is 23.7 µM (active).
Turning to `N#Cc1ccc(C(c2ccc(C#N)cc2)n2cncn2)cc1`, the outcome was inactive.

Broadly, the AC50 is the concentration giving half of the maximal activity seen.

The values above are taken from PubChem BioAssay (EPA / NIEHS).
